High-throughput results: PubChem, Center for Chemical Genomics, University of Michigan
Shown are actives, neighbours in structure and some others; about 0.93% of the full set was active somewhere.
TAR Tat displ – TAR RNA-Tat peptide displacers, HIV-1, primary screen, biochemical, FRET, FAM/TAMRA-labeled Tat; HIV-1 TAR RNA, Tat peptide displacement FRET; stronger effect = higher value; z-score (concentration not given with the values); 100,000 compounds, 0.6% hits; AID 1259389, 2018; active means z-score of 3 or more in at least 2 runs
CDC25B-CDK2 inh – primary biochemical HTRF screen for blockers of M-phase inducer phosphatase 2 binding to CDK2/cyclin A; P30305+P24941; HTRF CDC25B-CDK2/CyclinA binding, anti-His/anti-Flag; stronger effect = higher value; z-score (no concentration beside the values); 94,000 compounds, 0.72% hits; AID 1259370, 2018; in the data active means z-score above about 3.2
* = called active by the depositor; . = no result given.

SMILES | TAR Tat displ | CDC25B-CDK2 inh
COc1ccc2c(c1)[C@@H]1C=CC[C@@H]1[C@H](c1ccc(C(=O)O)cc1)N2 | 14* | 4.2
Cc1oc2ccc(NS(=O)(=O)c3ccc(F)cc3)cc2c1C(=O)O | 1.7 | 0.13
Fc1ccc2c(c1)Cc1c([nH]c(-c3ccccc3)nc1=S)O2 | 0.9 | -1.8
COc1ccc(-c2cc3c4c(C)n(Cc5ccc6c(c5)OCO6)c(C)c4c(C)nn3c2)cc1 | -0.06 | -1.7
O=C(OC[C@H]1O[C@H](OC(=O)c2cc(O)c(O)c(OC(=O)c3cc(O)c(O)c(O)c3)c2)[C@H](OC(=O)c2cc(O)c(O)c(OC(=O)c3cc(O)c(O)c(O)c3)c2)[C@@H](OC(=O)c2cc(O)c(O)c(OC(=O)c3cc(O)c(O)c(O)c3)c2)[C@@H]1OC(=O)c1cc(O)c(O)c(OC(=O)c2cc(O)c(O)c(O)c2)c1)c1cc(O)c(O)c(OC(=O)c2cc(O)c(O)c(O)c2)c1 | 26* | .
CCN(CC)CCNC(=O)CCCn1nc(C)n2c(cc3oc(C)cc32)c1=O | -1.3 | -0.82
CC1CCN(c2cc(NCCCN(C)C)c3c4c(onc24)-c2ccccc2C3=O)CC1 | 16* | 1.8
CCc1ccc(C(C)(O)C(CN2CCOCC2)c2ccc(Cl)cc2)cc1 (stereo unspecified) | 0.37 | -0.16
CC(=O)NCCNC(=O)c1ccc2c(=O)[nH]c3c(C(=O)NC4CCCC4)sc(=S)n3c2c1 | 16 | .
COc1cccc2oc(-c3ccccc3)cc(=O)c12 | 1.4 | .
CCOc1ccc(OCC)c(NS(=O)(=O)c2ccc3c(c2)NC(=O)C(C)CS3)c1 (stereo unspecified) | -0.07 | .
COc1cccc(-c2nc3c(c(=O)[nH]2)Cc2cccc(OC)c2O3)c1O | 12* | 0.53
CCCCSCCc1nnc(SCC(N)=O)n1-c1ccccc1 | 2 | -1.5
CN(C)CCNc1cc(N2CCOCC2)c2noc3c2c1C(=O)c1ccccc1-3 | -1.4 | -2
Cc1cc(C(=O)C(=O)Nc2nnc(-c3ccco3)s2)c(C)n1-c1cccc(Cl)c1 | 8.6* | -0.62
COc1ccccc1/C=C/c1nc(C#N)c(N2CCCCC2)o1 | -0.87 | -1.5
O=c1cc(-c2ccccc2)oc2cc(O)c(O)c(O)c12 | 29* | .
CCc1nn(CC(=O)N2CCC3(CC2)OCCO3)c(=O)c2cc3occc3n12 | . | -0.81
CCOC(=O)c1[nH]c2sc3c(c2c1N)CCCC3 | 5.2* | 17*
CO[C@H]1C[C@H](O[C@H]2[C@H](C)[C@@H](OC3O[C@H](C)C[C@H](N(C)C)[C@H]3O)[C@@H](C)C[C@]3(CO3)C(=O)[C@H](C)[C@@H](O)[C@@H](C)[C@@H](C)OC(=O)[C@@H]2C)O[C@@H](C)[C@@H]1O (stereo partly specified) | -0.99 | .
CCOCCCNC(=O)C1CCN(c2ncnc3c2nc2n3CCCCC2)CC1 | 0.58 | .
COc1cccc(-c2cc3nc(-c4ccccc4)cc(=O)n3[nH]2)c1 | . | -1.3
O=S(=O)(c1ccc(Br)cc1)N1CCCC(c2nc(-c3ccc(F)cc3)no2)C1 (stereo unspecified) | 0.59 | .
O=c1cc(-c2cc(O)c(O)c([C@@H]3O[C@H](CO)[C@@H](O)[C@H](O)[C@H]3O)c2)oc2cc(O[C@@H]3O[C@H](CO)[C@@H](O)[C@H](O)[C@H]3O)cc(O)c12 | 25* | .
CCOCCCNC(=O)c1ccc2c(=O)[nH]c3c(C(=O)NC4CCCC4)sc(=S)n3c2c1 | 2 | .
SMILES | TAR Tat displ | CDC25B-CDK2 inh
O=C(NCCN1CCN(c2ccccc2)CC1)Nc1ccc(F)cc1F | 7.7* | -2
CCc1ccccc1-n1nnc(-c2nc(-c3ccc(C)cc3)no2)c1C | 0.31 | .
Cc1cccc(-c2nc3scc(CCNS(=O)(=O)c4ccc(Br)cc4)n3n2)c1 | 2.4 | .
CC1CCCC(N(Cc2ccco2)C(=O)NCc2noc3ccccc23)C1C (stereo unspecified) | 0.35 | .
COc1ccc(O)c(C2Nc3ccccc3-n3c(-c4ccccc4)c4c(=O)n(C)c(=O)n(C)c4c32)c1 (stereo unspecified) | 1.7 | -0.2
N#CC1=C2N=C(N)c3ccccc3N2C2=C(C(=O)CCC2)C1c1c(F)cccc1Cl (stereo unspecified) | -6.6 | 9.3*
COc1ccccc1NC(=O)Nc1nnc(N2CCc3ccccc32)s1 | 2.3 | -0.27
Cc1nc(N2CCCC2)cc(N2CCN(S(=O)(=O)c3cccc(Cl)c3)CC2)n1 | 0.94 | 1.9
O=C(CSc1n[nH]c(-c2ccco2)n1)c1ccc(Cl)cc1 | 17* | -2.2
CN(Cc1ccco1)c1ccc2cc(S(=O)(=O)N3CCCC3)ccc2n1 | 0.01 | .
CN(Cc1ccccc1)C(=O)CSc1nc(-c2ccc3c(c2)OCO3)nc2cc(=O)[nH]n12 | 26* | .
NC(=O)c1ccccc1NC(=O)CCN1C(=O)c2cccc([N+](=O)[O-])c2C1=O | . | -3.5
Cc1csc(NC(=O)C(=O)c2cc(C)n(-c3ccccc3)c2C)n1 | 2.7 | -0.44
CC1CCCCC1NC(=O)C(Cc1ccccc1)NS(=O)(=O)c1ccc2c(c1)CCC(=O)N2 (stereo unspecified) | . | -0.73
CN(C)c1cccc2c1c(NC(=O)c1cc(Cl)sc1Cl)nn2C | . | 13*
CC1CC(C)CN(c2cc(NCCCC(=O)O)c3c4c(onc24)-c2ccccc2C3=O)C1 (stereo unspecified) | -1.8 | 3*
CCS(=O)(=O)N1CCCc2ccc(NS(=O)(=O)c3cc(OC)ccc3OC)cc21 | -0.11 | .
Cc1ccccc1NS(=O)(=O)c1c(C)noc1C | 0.69 | -1.3
CCC(=O)Nc1ccc2nc3c(=O)[nH]c(=O)[nH]c3nc2c1 | -4.7 | 2.9
Cn1c(=O)c2cn(S(=O)(=O)c3cccc4nsnc34)nc2n(C)c1=O | 2 | .
COc1cccc2c1Oc1ncccc1N(c1ccc(C(=O)N3CCCC3)s1)C2 | 0.32 | .
Nc1cccc(N2CCn3c(nc4cc(Cl)ccc43)C2)c1 | -5.1 | -0.91
O=C(O)c1ccc2c(c1)NC(=O)C1CCCCN21 (stereo unspecified) | 0.46 | .
Cc1cc(-n2nnc3ccccc32)nc(C)n1 | 14* | -1.2
COc1ccc(-c2cc3c4c(C)n(C)c(C)c4c(C)nn3c2)cc1 | 11* | 2
SMILES | TAR Tat displ | CDC25B-CDK2 inh
CN1CCc2nc3sc(C(=O)Nc4cccc(Cl)c4)c(N)c3cc2C1 | -1.6 | -2
CCCC(=O)Nc1ccc2c(c1)CC(=O)N2C | 1 | .
O=C(O)CCc1nc2ccc(C(=O)O)cc2[nH]1 | 0.63 | 0.54
O=C(CCCc1nc(-c2ccco2)no1)Nc1ccncc1 | 4.2* | -2.1
CCOC(=O)C1CCCN1c1ncc(Cl)cc1[N+](=O)[O-] (stereo unspecified) | -9.8 | 14*
CCCCC1(C)OC(=O)C(=Cc2cc3c(cc2[N+](=O)[O-])OCO3)C(=O)O1 (stereo unspecified) | . | 20*
CCc1nnc(SCC(=O)Nc2ccc(F)c(Cl)c2)c2cc3sccc3n12 | 2.7 | .
O=C(c1[nH]nc2c1COc1ccccc1-2)N1CCN(c2cccc(Cl)c2)CC1 | -1.4 | .
COC(=O)c1cc2sccc2n1CC(=O)N(C)c1ccccc1 | 1.1 | -1.2
COC(=O)c1ccc(N2CSC3=C(C#N)C(c4ccc(C)cc4)CC(=O)N3C2)cc1 (stereo unspecified) | 1.3 | 16*
Cc1ccc(S(=O)(=O)Nc2cccc3ncccc23)cc1 | . | -1.5
Cc1cc(C)n(CCCO)c(=O)c1C#N | 0.5 | 1
CC1CCN(C(=O)c2cc3c(s2)-c2ccccc2SC3)CC1 | -0.08 | -1.1
Cc1c(C(=O)O)sc2ncnc(Nc3ccc4c(c3)OCCO4)c12 | 25* | .
Cc1ccc(-c2cc3c4c(C)n(Cc5ccc6c(c5)OCO6)c(C)c4c(C)nn3c2)o1 | 35* | 23*
Cc1ccc(Nc2c(C)c(C)nc3ncnn23)cc1Cl | 1.1 | .
CCCNC(=O)Cn1ncn2nc(-c3cccs3)cc2c1=O | -0.08 | -2.1
CC1(C)Cc2c(sc(NC(=O)C(=O)O)c2C(=O)O)CO1 | -0.5 | -0.79
CC(=O)N(C)c1cccnc1 | . | -2.1
